Source: PubChem
LRH-1 inv ag = LRH-1 (NR5A2) inverse agonists, primary screen, cell-based, luminescence, HEK293T, StAR-luciferase reporter; Nuclear receptor subfamily 5 group A member 2 (Homo sapiens), O00482; LRH-1 transfected, 24 h; inhibition, % at 3.6 µM; hit rate 0.13% among 360,000; AID 602396, 2012;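 active means inhibition above the mean inhibition of all tested compounds plus 3 SD, cut at about 73% in these data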
COUP-TFII inh = NR2F2 transcriptional activity inhibitors, primary screen, cell-based, luciferase reporter, HEK293T, luminescence; HEK293T NGFI-A luciferase reporter; inhibition, % at 8.6 µM; hit rate 0.7% among 370,000; AID 686940, 2013;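 active means inhibition above a per-plate cutoff, mean inhibition of test wells between control levels plus 3 SD, cut at about 38% in these data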;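 further: cells cotransfected with COUP-TFII expression vector driving the NGFI-A reporter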
NCOA3 inh = SRC3 coactivator transcriptional activity inhibitors, primary screen, cell-based, luminescence; HEK293 GAL4-SRC3 luciferase reporter; inhibition, % at 3.6 µM; Nuclear receptor coactivator 3 (Homo sapiens), Q9Y6Q9; hit rate 0.17% among 360,000;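 active means inhibition above a per-campaign cutoff, the mean of all compounds plus 3 SD, cut at about 60% in these data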;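 further: higher means less SRC3-driven luciferase light from the GAL4 reporter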
Target sequence (Q9Y6Q9 whole entry, looked up, the tested form may be a part): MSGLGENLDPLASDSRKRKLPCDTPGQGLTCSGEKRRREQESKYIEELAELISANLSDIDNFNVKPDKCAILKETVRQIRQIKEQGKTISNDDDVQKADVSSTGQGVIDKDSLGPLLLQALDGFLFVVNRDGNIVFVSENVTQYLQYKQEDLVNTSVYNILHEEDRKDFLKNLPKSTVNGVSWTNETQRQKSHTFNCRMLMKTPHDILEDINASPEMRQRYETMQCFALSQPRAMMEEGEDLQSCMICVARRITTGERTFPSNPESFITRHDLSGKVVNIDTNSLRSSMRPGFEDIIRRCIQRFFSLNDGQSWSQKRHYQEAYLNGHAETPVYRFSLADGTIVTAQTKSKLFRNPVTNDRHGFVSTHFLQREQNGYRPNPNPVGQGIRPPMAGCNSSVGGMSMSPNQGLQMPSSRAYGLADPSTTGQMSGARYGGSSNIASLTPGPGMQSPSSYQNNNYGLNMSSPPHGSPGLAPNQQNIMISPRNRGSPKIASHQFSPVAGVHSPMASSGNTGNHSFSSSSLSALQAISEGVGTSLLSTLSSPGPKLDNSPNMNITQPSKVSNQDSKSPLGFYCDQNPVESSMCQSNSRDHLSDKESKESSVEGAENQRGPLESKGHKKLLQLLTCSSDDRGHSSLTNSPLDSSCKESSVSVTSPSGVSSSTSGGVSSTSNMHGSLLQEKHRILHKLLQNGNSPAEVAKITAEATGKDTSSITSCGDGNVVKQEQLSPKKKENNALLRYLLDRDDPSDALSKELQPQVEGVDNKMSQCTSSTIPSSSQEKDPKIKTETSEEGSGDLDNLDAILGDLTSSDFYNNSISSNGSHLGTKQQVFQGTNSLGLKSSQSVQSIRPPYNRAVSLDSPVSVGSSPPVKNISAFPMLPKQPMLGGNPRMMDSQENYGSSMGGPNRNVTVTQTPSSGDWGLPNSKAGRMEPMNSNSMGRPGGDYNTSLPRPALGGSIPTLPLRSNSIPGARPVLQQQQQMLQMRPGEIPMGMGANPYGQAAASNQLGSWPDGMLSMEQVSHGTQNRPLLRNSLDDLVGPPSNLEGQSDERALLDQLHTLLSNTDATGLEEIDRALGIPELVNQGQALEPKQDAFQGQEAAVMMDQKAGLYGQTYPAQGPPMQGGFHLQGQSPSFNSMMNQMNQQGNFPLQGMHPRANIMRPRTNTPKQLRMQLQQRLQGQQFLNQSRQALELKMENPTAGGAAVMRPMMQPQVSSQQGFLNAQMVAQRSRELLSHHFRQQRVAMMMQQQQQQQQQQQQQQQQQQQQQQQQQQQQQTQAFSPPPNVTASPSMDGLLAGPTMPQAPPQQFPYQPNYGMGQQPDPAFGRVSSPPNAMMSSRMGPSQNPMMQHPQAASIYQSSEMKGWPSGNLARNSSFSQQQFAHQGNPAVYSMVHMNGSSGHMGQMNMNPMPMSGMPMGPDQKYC
NCOA1 inh = SRC1 coactivator transcriptional activity inhibitors, primary screen, cell-based, luminescence | HEK293 GAL4-SRC1 luciferase reporter | hit rate 0.12% among 360,000 | inhibition, % at 3.6 µM;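 active means inhibition above the campaign mean plus 3 SD, with each screening campaign given its own cutoff, cut at about 60% in these data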
Gli-Sufu antag = Gli-Sufu pathway antagonists, primary screen, luciferase luminescence, Sufu-KO-LIGHT cells, uHTS | inhibition, % at 5 µM | AID 588413, 2011 | hit rate 0.74% among 340,000 | Sufu-KO-LIGHT fibroblasts, Gli luciferase reporter luminescence;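 active means inhibition above about 55%, limit read from the data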
SRC2 inh = inhibition of GAL4-SRC2 driven luciferase reporter, primary screen, SRC2 inhibitor project, cell-based, luminescence; Nuclear receptor coactivator 2 (Homo sapiens), Q15596; HEK293 GAL4-SRC2 luciferase reporter; inhibition, % at 9 µM; hit rate 0.17% among 370,000; AID 651957, 2012;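 active means inhibition above the mean inhibition of all tested compounds plus 3 SD, set per campaign, cut at about 52% in these data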
VP16 Luc counter = Gal4-VP16 luciferase reporter inhibitors, counter-screen for COUP-TFII antagonist project, cell-based, luminescence, HEK293; hit rate 25% among 2,500; shares compounds with COUP-TFII inh; inhibition, % at 8.5 µM; AID 687007, 2013; in the data active means inhibition above about 13%
COUP-TFII conf = NR2F2 transcriptional activity inhibitors, confirmation, cell-based, luciferase reporter, HEK293, triplicate. shares compounds with COUP-TFII inh. HEK293 NGFI-A luciferase reporter, luminescence. inhibition, % at 8.5 µM. hit rate 45% among 2,500;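 active means mean inhibition over three repeats above a set limit taken from the earlier primary screen, cut at about 38% in these data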
Large screens that a line does not name were inactive (follow-up assays come after a bar, where shown). This is a sample that favours compounds with a hit; in the whole collection about 1.3% have one here.

O=C1CN(C(=O)c2ccccc2)C(c2ccccc2)c2cc(F)ccc2N1 (stereo not drawn)	none
NC1=NC[C@H](Cc2ccc(O)cc2)N1CCCCC1CCCCC1	COUP-TFII inh 38, Gli-Sufu antag 59 | VP16 Luc counter 15 | COUP-TFII conf inactive
COC(=O)[C@]12C[C@H](CC(=O)NCCCN3CCCC3=O)C(=O)N(CCC3=CCCCC3)C1=C[C@H](C(C)(C)C)O[C@@H]2C	none (no result: LRH-1 inv ag, NCOA3 inh, NCOA1 inh, Gli-Sufu antag)
CC(=O)Nc1cccc(-c2ccnc3c2CC(C(=O)Nc2ccc(F)c(Cl)c2)O3)c1 (stereo not drawn)	none (no result: Gli-Sufu antag)
CC[C@H](C)[C@@H]1NC(=O)[C@@H](CC(C)C)NC(=O)[C@H](C(C)C)NC(=O)[C@H]2CSSC[C@H](NC1=O)C(=O)N2	LRH-1 inv ag 102.8, COUP-TFII inh 106.3, NCOA3 inh 95.1, NCOA1 inh 95.9, SRC2 inh 93.6 (no result: Gli-Sufu antag) | VP16 Luc counter 96.5 | COUP-TFII conf 112.0
O=C(Nc1ccc(S(=O)(=O)N2CCCC2)cc1)c1cccs1	none
CCOc1ccc(C2=CSC3=NCCN23)cc1	none
CCOCCOC(=O)c1[nH]c2c(c1C)C(=O)CC(c1ccc(OC)c(OC)c1)C2 (stereo not drawn)	COUP-TFII inh 46 | VP16 Luc counter inactive | COUP-TFII conf inactive
COc1ccc(CNC(=O)O[C@H]2CC[C@@]34CCCN3C(=O)CCC[C@H]4[C@H]2C)cc1	none (no result: LRH-1 inv ag, NCOA3 inh, NCOA1 inh, Gli-Sufu antag, SRC2 inh)
CCC(C)N(Cc1ccc(OC)cc1OC)S(=O)(=O)c1cc(Br)ccc1Br (stereo not drawn)	none (no result: LRH-1 inv ag, NCOA3 inh, NCOA1 inh, Gli-Sufu antag)
CCN1C=CC(=C2C(=O)c3ccccc3C2=O)C=C1	COUP-TFII inh 70, Gli-Sufu antag 59, SRC2 inh 65 | VP16 Luc counter 31 | COUP-TFII conf inactive
C#CCNC(=O)C[C@H]1C[C@@]2(C(=O)OC)C(=C[C@H](C(C)(C)C)O[C@@H]2C)N(Cc2ccc3c(c2)OCO3)C1=O	none (no result: LRH-1 inv ag, NCOA3 inh, NCOA1 inh, Gli-Sufu antag)
Cc1cc(C2=NNC(=NC3CCCCC3)SC2)c(C)n1-c1c(C)n(C)n(-c2ccccc2)c1=O	none
COCCn1c(C)cc(C(=O)COC(=O)c2ccccc2Br)c1C	LRH-1 inv ag 77.8, COUP-TFII inh 87.4, NCOA3 inh 80.8, NCOA1 inh 80.7, SRC2 inh 74.4 | VP16 Luc counter 72.3 | COUP-TFII conf 95.2
CCOC(=O)C1CSCCS(=O)(=O)N1Cc1cccc(Cl)c1 (stereo not drawn)	none (no result: LRH-1 inv ag, NCOA3 inh, NCOA1 inh, Gli-Sufu antag)
COc1cccc2c1C(=O)c1c(O)c3c(c(O)c1C2=O)C[C@@](O)(C(C)=O)C[C@@H]3O[C@H]1C[C@H](N)[C@H](O)[C@H](C)O1	LRH-1 inv ag 99, COUP-TFII inh 54, NCOA3 inh 82 | VP16 Luc counter 28 | COUP-TFII conf 44
CC(C)(C)c1ccc(C(=O)Nc2cccc3c(=O)[nH][nH]c(=O)c23)cc1	COUP-TFII inh 48.3 | VP16 Luc counter inactive | COUP-TFII conf 53.5
COc1ccc(-c2csc(NC(C)=O)n2)cc1OC	none
C[C@H]1CN([C@@H](C)CO)C(=O)CCCn2cc(nn2)CO[C@@H]1CN(C)S(=O)(=O)c1ccc(F)cc1	none (no result: LRH-1 inv ag, NCOA3 inh, NCOA1 inh, Gli-Sufu antag)
Cc1c(C=O)c2ccccc2n1CCOc1ccccc1F	COUP-TFII inh 45.0 | VP16 Luc counter inactive | COUP-TFII conf inactive
O=C(/C=C/Nc1ccccc1Br)c1ccccn1	COUP-TFII inh 68.5, SRC2 inh 81.1 | VP16 Luc counter 61.2 | COUP-TFII conf 79.6
CN=c1scc(-c2ccccc2F)n1/N=C/c1ccc[nH]1	LRH-1 inv ag 90.7, COUP-TFII inh 106.5, NCOA3 inh 91.7, NCOA1 inh 92.3, Gli-Sufu antag 86.4, SRC2 inh 90.6 | VP16 Luc counter 86.0 | COUP-TFII conf 107.0
C=CCn1c(C)cc(C(=O)COc2ccc(C)nc2[N+](=O)[O-])c1C	COUP-TFII inh 39.6, SRC2 inh 61.1 | VP16 Luc counter inactive | COUP-TFII conf inactive
COc1ccc(OCc2nn3c(-c4ccccc4)nnc3s2)cc1	none (no result: LRH-1 inv ag, NCOA3 inh, NCOA1 inh, Gli-Sufu antag)
Cc1ccc2c(c1)c(/C=C/c1cc[n+](C)cc1)c(C)n2C	COUP-TFII inh 54, Gli-Sufu antag 57 | VP16 Luc counter inactive | COUP-TFII conf inactive
O=C(NCC1COCCO1)C1CCN(S(=O)(=O)c2cccc3ccccc23)CC1 (stereo not drawn)	none (no result: LRH-1 inv ag, NCOA3 inh, NCOA1 inh, Gli-Sufu antag)
COc1cc(-c2cc(C(=O)Nc3c(Cl)cc(Cl)cc3Cl)c3ccccc3n2)cc(OC)c1OC	none
c1ccc(C(Cc2nc(-c3ccncc3)no2)c2ccccc2)cc1	COUP-TFII inh 56 | VP16 Luc counter inactive | COUP-TFII conf 41
Cc1nn(Cc2ccc(C(=O)N3CCCC3)o2)c(C)c1[N+](=O)[O-]	none
COc1ccc(Br)cc1C(C[N+](=O)[O-])c1c(N)n(C)c(=O)n(C)c1=O (stereo not drawn)	COUP-TFII inh 41 | VP16 Luc counter inactive | COUP-TFII conf inactive
C[C@H]1[C@@H](N)CC[C@@]23CCCN2C(=O)CCC[C@@H]13	none (no result: LRH-1 inv ag, NCOA3 inh, NCOA1 inh, Gli-Sufu antag, SRC2 inh)
CC(C)[C@H](NC(=O)c1ccccc1)C(=O)N1CCC[C@H]1C(=O)NCCc1ccccc1Cl	none (no result: LRH-1 inv ag, NCOA3 inh, NCOA1 inh, Gli-Sufu antag)
CCCCN1CC(COCc2ccccc2)Oc2cccc(N3CCCCC3)c2S1(=O)=O (stereo not drawn)	none (no result: LRH-1 inv ag, NCOA3 inh, NCOA1 inh, Gli-Sufu antag)
COc1cccc(NC(=O)Nc2c(-c3ccc(C)cc3)nc3ncccn23)c1	none (no result: LRH-1 inv ag, NCOA3 inh, NCOA1 inh, Gli-Sufu antag)
CC(=O)Nc1ccc(Nc2nc(-c3cc4ccccc4oc3=O)cs2)cc1	COUP-TFII inh 40.0 | VP16 Luc counter inactive | COUP-TFII conf inactive
CCOC(=O)/C=C1\CN(Cc2cc(OC)c(OC)c(OC)c2)S(=O)(=O)c2ccc(C(F)(F)F)cc21	COUP-TFII inh 47.7 | VP16 Luc counter inactive | COUP-TFII conf inactive
O=C(CNc1cccc(S(=O)(=O)N2CCCCC2)c1)Nc1cccc(F)c1	none
Cc1ccc(-n2nc3c(=O)n(C(C)C(=O)NCCCc4ccccc4)nc(C)c3c2C)cc1 (stereo not drawn)	COUP-TFII inh 55.0 | VP16 Luc counter inactive | COUP-TFII conf 45.2
Cc1c(C(=O)NCC(c2ccco2)N2CCCC2)sc2ccccc12 (stereo not drawn)	none
COC(=O)c1cc2c(c3c4ccccc4n(S(=O)(=O)c4ccccc4)c13)C(=O)N(Cc1ccc(N(C)C)cc1)C2	none (no result: LRH-1 inv ag, NCOA3 inh, NCOA1 inh, Gli-Sufu antag)
CCO[C@@H]1OC(C(=O)N2CCOCC2)=C[C@H](C2CC2)[C@H]1CCCO	none
